Laboratory results from publication PMC12670160, “A drug-repurposing screen of FDA- and EMA-approved drugs identifies two NF-κB inhibitors active against eumycetoma” (Journal of Antimicrobial Chemotherapy, 2025).
Counter-ions that a name gives are not always drawn. Like-named read-outs stand apart in the source and are kept apart here. The campaign covered roughly 5,300 compounds. About 130 (2.5%) showed an effect of 50% or more. Many of the other results were omitted from the sample, so strong results are more common in it than they were.

Tested on: M. mycetomatis strain mm55
Details: primary screen, metabolic activity vs growth control, 96 h, 2 µM, inhibitor

SMILES | % viability [%] | % viability (Madurella mycetomatis metabolic activity at 2µM (%)) [%]
CC(C)N[C@H]1CCn2c(=O)[nH]c3cccc(c32)[C@@H]1O [ONC0003872, zilpaterol] | 87.84 | –
CCNCCS(=O)(=O)NC[C@@]1(c2ccccc2)SC(NC(=O)C(C)(C)C)=NN1C(=O)C(C)(C)C [ONC0000804, litronesib] | 77.28 | –
Fc1ccc(-c2nc(-c3c(F)cccc3F)[nH]c2-c2ccncc2)cc1 [ONC0000887, ta01] | 46.48 | –
CC(C)(C)c1ccc(C(=O)Nc2cn3cc(-n4ccnc4)ccc3n2)cc1 [ONC0000079, tcask10] | 88.09 | –
CO[C@H]1CC[C@H](N2C(=O)CNc3ncc(-c4ccc(C(C)(C)O)nc4)nc32)CC1 [ONC0001106, cc223] | 54.41 | –
C[C@@H]1[C@H](O)[C@@H](C)/C=C/C=C/CC/C=C/C=C/C=C/C=C/[C@H](O[C@@H]2O[C@H](C)[C@@H](O)[C@H](N)[C@@H]2O)C[C@@H]2O[C@](O)(C[C@@H](O)[C@H](O)CC[C@@H](O)C[C@@H](O)C[C@@H](O)CC(=O)O[C@H]1C)C[C@H](O)[C@H]2C(=O)O [ONC0002036, nystatin] | 93.36 | –
[H]/N=C(/N)N/C(=N/[H])NCCc1ccccc1 [ONC0000619, phenformin hydrochloride] | 104.4 | –
CCCCC(F)(F)C(=O)CC[C@H]1[C@H](O)CC(=O)[C@@H]1CCCCCCC(=O)O [ONC0004918, lubiprostone] | 115.4 | –
O=c1c2ccccc2nc2n1CCc1c-2[nH]c2ccccc12 [ONC0004955, rutaecarpine rutecarpine] | 80.68 | –
O=C(O)c1ccccc1 [ONC0003100, benzoic acid] | 90.48 | –
CN1c2c(nc(N)[nH]c2=O)NC[C@@H]1CNc1ccc(C(=O)N[C@@H](CCC(=O)O)C(=O)O)cc1 [ONC0002220, levomefolate calcium] | 182.5 | –
CCn1c(-c2nonc2N)nc2cnc(Oc3cccc(NC(=O)c4ccc(OCCN5CCOCC5)cc4)c3)cc21 [ONC0002474, gsk269962] | 46.2 | –
CCNCC(O)c1cccc(O)c1 (stereo not drawn) [ONC0003685] | 42.26 | –
Cn1cnc(=N)c2nc[nH]c21 [ONC0004721, 3methyladenine 3ma] | 115.8 | –
O=C(NCc1cccc(O)c1)Nc1nc(-c2ccncc2)cs1 [ONC0002554, srpin340] | – | 81.94
Clc1ccc(C(Cn2ccnc2)OCc2ccc(Sc3ccccc3)cc2)c(Cl)c1 (stereo not drawn) [ONC0004926, fenticonazole nitrate] | 131.8 | –
Oc1ccc(C2(c3ccccc3F)CCC(F)(F)CC2)cc1 [ONC0000174, ac186] | 93.25 | –
Fc1cc(F)c2c(c1)[C@H]1C=CC[C@H]1C(c1cccnc1)N2 (mixture of isomers) [ONC0005186, golgicide a] | 78.39 | –
Cc1nc2ccc(CN(C)c3ccc(C(=O)N[C@@H](CCC(=O)O)C(=O)O)s3)cc2c(=O)[nH]1 [ONC0004884, raltitrexed tomudex] | 134.6 | –

SMILES | % viability [%] | % viability (Madurella mycetomatis metabolic activity at 2µM (%)) [%]
C=C1C(=O)O[C@@H]2[C@H]3O[C@]3(C)CC/C=C(\C)CC[C@@H]12 [ONC0002950, parthenolidealternatestereo] | 150.2 | –
O=C1C2CC=CCC2C(=O)N1SC(Cl)(Cl)Cl (stereo not drawn) [ONC0003351, captan] | 76.61 | –
CC[C@H](NC(C)C)[C@H](O)c1ccc(O)c2[nH]c(=O)ccc12 (racemic) [ONC0000846, procaterol] | 72.96 | –
CC(C)NCC(O)c1ccc([N+](=O)[O-])cc1 (stereo not drawn) [ONC0002319, nifenalol] | 49.56 | –
C=CCOC(Cn1ccnc1)c1ccc(Cl)cc1Cl (stereo not drawn) [ONC0005416, enilconazole sulfate] | 2.508 | –
CC(Nc1ncnc2nc[nH]c12)c1cc2ccc(F)cc2nc1-c1ccccn1 (stereo not drawn) [ONC0004426, amg319] | 156.7 | –
CC1=CC(=O)NS(=O)(=O)O1 [ONC0005569, acesulfame potassium] | 46 | –
CC(C)(C)NC(=O)N[C@H](C(=O)N1C[C@H]2[C@@H]([C@H]1C(=O)NC(CC1CCC1)C(=O)C(N)=O)C2(C)C)C(C)(C)C (stereo partly drawn) [ONC0001071, boceprevir] | 43.8 | –
C=CC1=C(C)c2cc3[nH]c(cc4nc(cc5[nH]c(cc1n2)c(C)c5CCC(=O)O)C(CCC(=O)OC)=C4C)[C@@]1(C)C3=CC=C(C(=O)OC)[C@H]1C(=O)OC [ONC0001491, verteporfin] | 55.47 | –
N=C(N)c1ccc(-c2ccc(-c3ccc(C(=N)N)cc3)o2)cc1 [ONC0003070, furamidine] | 108.4 | –
N#CC(c1ccccc1)(c1ccccc1)c1ccccc1Cl [ONC0000177, tram39] | 89.73 | –
NC(C(=O)O)c1ccc(C(=O)O)c(O)c1 (stereo not drawn) [ONC0002596, 4carboxy3hydroxyphenylglyciners] | 58.45 | –
COc1nc(C)nc(Cl)c1N=C1NCCN1 [ONC0003528, moxonidine] | 108 | –
C[C@@H](c1ncncc1F)[C@](O)(Cn1cncn1)c1ccc(F)cc1F [Voriconazole] | 2.12 | –
O=C(O)CC(O)(CC(=O)O)C(=O)O.[Li].[Li].[Li] [ONC0004255, lithium citrate hydrate] | 60.67 | –
CN1C(=O)N[C@H](Cc2c[nH]c3c(Cl)cccc23)C1=O [ONC0000938, necrostatin 2] | 58.02 | –
N[C@@H](CN1C=CC(=O)C(=O)C1)C(=O)O [ONC0002117, lmimosine] | 76.12 | –
Cc1oc(=O)oc1COC(=O)C1=C([C@H]2CCCO2)S[C@@H]2[C@@H]([C@@H](C)O)C(=O)N12 [ONC0001072, faropenem daloxate] | 41.67 | –
CC(=O)Nc1ccccc1 [ONC0000688, acetanilide] | 114.7 | –

SMILES | % viability [%] | % viability (Madurella mycetomatis metabolic activity at 2µM (%)) [%]
NCCCCCCCCCCNS(=O)(=O)c1cccc2c(Cl)cccc12 [ONC0002708, a7] | 47.48 | –
CC(C)NCC(O)c1ccc(N)c(C#N)c1 (stereo not drawn) [ONC0003014, cimaterol] | 76.31 | –
N=C(N)c1ccc(OCCCCCOc2ccc(C(=N)N)cc2)cc1 [ONC0003359, pentamidine isethionate] | 71.33 | –
CCOC(=O)c1ccccc1OC(=O)CCCCCCCC(=O)Oc1ccccc1C(=O)OCC [ONC0003554, tu2100] | 98.87 | –
c1ccc2c(Cc3c[nH]c4ccccc34)c[nH]c2c1 [ONC0003447, diindolylmethane] | 68.22 | –
CN1C/C=C/CCOc2cccc(c2)-c2ccnc(n2)Nc2cccc(c2)C1 [ONC0001026, sb1317] | 86.64 | –
CCCCCCCCCCCCCCC[C@@H](O)[C@@H](N)CO [ONC0003442, dihydrosphingosine derythro] | 75.68 | –
CN(C)CC/C=C1/c2ccccc2COc2ccc(CC(=O)O)cc21 [ONC0004990, olopatadine hydrochloride opatanol] | 101 | –
CC(C)S(=O)(=O)NC[C@H](C)c1ccc(-c2ccc(CCNS(C)(=O)=O)cc2)cc1 [ONC0000792, mibampator] | 65.07 | –
CCCCCCCCCCCCCC[C@@H](O)[C@@H](O)[C@@H](N)CO [ONC0003465, phytosphingosine] | 45.49 | –
CCCCN1[C@@H]2CC[C@H]1C[C@@H](OC(c1ccc(F)cc1)c1ccc(F)cc1)C2 [ONC0003046, jhw007] | 64.39 | –
c1cc(OCCN2CCCCC2)cc(-c2n[nH]c3ccc(-c4nc[nH]n4)cc23)c1 [ONC0000900, cc401 hydrochloride] | 73.26 | –
Nc1ccc(C(=O)Oc2ccccc2)c(O)c1 [ONC0003304, phenyl aminosalicylate] | 56.4 | –
CC[C@H](C)[C@H](NC(=O)[C@H](Cc1ccc(O)cc1)NC(=O)[C@@H](NC(=O)[C@H](CCCNC(=N)N)NC(=O)[C@@H](N)CC(=O)O)C(C)C)C(=O)N[C@@H](Cc1cnc[nH]1)C(=O)N1CCC[C@H]1C(=O)N[C@@H](Cc1ccccc1)C(=O)O [ONC0002134, angiotensin ii human] | 79.83 | –
CC[C@H](C)[C@@H]([C@@H](CC(=O)N1CCC[C@H]1[C@H](OC)[C@@H](C)C(=O)N[C@@H](Cc1ccccc1)c1nccs1)OC)N(C)C(=O)[C@@H](NC(=O)[C@H](C(C)C)N(C)C)C(C)C [ONC0003667, dolastin10] | 74.88 | –
Oc1ccc([C@H]2COc3cc(O)ccc3C2)cc1 [ONC0004406, equol] | 119.9 | –
Clc1ccc(COC(Cn2ccnc2)c2ccc(Cl)cc2Cl)cc1 (stereo not drawn) [ONC0000666, econazole nitrate] | 102.4 | –
O=C1c2ccccc2NC2=CCCCCN12 [ONC0003231, 78910tetrahydroazepino21bquinazolin126hone] | 99.72 | –
COc1cc2c(c(OC)c1OC)-c1c(cc3c(c1OC)OCO3)C[C@H](C)[C@@H](C)C2 [ONC0005204, schisandrin b] | 87.3 | –
